Assay [1] concerns the target human RAR-related Orphan Receptor beta (RORb), RORB (gene 6096) (UniProt Q92753). The assay can be described thus: ATG_RORb_TRANS: Attagene TRANS-FACTORIAL HepG2 Assay for human RAR-related Orphan Receptor beta (RORb) (AID 2283010). In outline: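 In this TRANS-format test, human HepG2 cells express chimeric NR-Gal4 fusion proteins driving GAL4-UAS reporters. After 24 h dosing, reporter transcripts are measured by fluorescent RT-PCR/capillary electrophoresis, with DMSO as negative control.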

For assay [2], the target named is Retinoic acid receptor RXR-alpha (Homo sapiens) (UniProt P19793). As to the kind of experiment: ATG_RXRa_TRANS: Attagene TRANS-FACTORIAL HepG2 Assay for human Retinoid X Receptor alpha (RXRa) (AID 2283012). In short, it runs like this: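 Cells (HepG2) carried transiently transfected GAL4-responsive reporter units. Following a 24 h chemical incubation, reporter mRNA induction was read via RT-PCR fragment analysis; DMSO served as negative control and baseline.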

For assay [3], the target named is human Retinoid X Receptor beta (RXRb), RXRB (gene 6257) (UniProt P28702). The assay can be described thus: ATG_RXRb_TRANS: Attagene TRANS-FACTORIAL HepG2 Assay for human Retinoid X Receptor beta (RXRb) (AID 2283013). In short, it runs like this: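 Multiplexed TRANS reporter assay in HepG2; 24 h dosing; reporter mRNA by RT-PCR/CE fluorescence; gain-of-signal relative to DMSO.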

Assay [4] has as its target human Vitamin D Receptor (VDR), VDR (gene 7421) (UniProt P11473). The assay can be described thus: ATG_VDR_TRANS: Attagene TRANS-FACTORIAL HepG2 Assay for human Vitamin D Receptor (VDR) (AID 2283022). In short, it runs like this: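 HepG2 cells were transiently transfected with GAL4-UAS reporter units and a chimeric VDR-Gal4 construct, then dosed for 24 hours. Reporter mRNA was quantified by RT-PCR, fluorescent labeling, HpaI digestion and capillary electrophoresis; gain of signal analysed vs DMSO.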

The target of assay [5] is human Thyroid Receptor alpha (THRa1), THRA (gene 7067) (UniProt P10827). The assay can be described thus: ATG_THRa1_TRANS: Attagene TRANS-FACTORIAL HepG2 Assay for human Thyroid Receptor alpha (THRa1) (AID 2283014). In short, it runs like this:
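HepG2 cells transiently transfected with chimeric NR-Gal4 and GAL4-UAS reporter units, dosed 24 h. Reporter mRNA quantified by RT-PCR, fluorescent labeling, HpaI digestion and capillary electrophoresis; gain-of-signal fit versus DMSO.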

Read-out in assay [6]: E-selectin (Homo sapiens) (UniProt P16581)
The assay can be described thus: BSK_3C_Eselectin: BioMAP Diversity Plus: 3C Assay for Eselectin Biomarker Activity (AID 2283015; active = hit-call score of the fitted dose curve at least 0.9, where 1 is the maximum; inactive = score below 0.9;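 note: cell surface E-selectin protein quantified by ELISA 24 h after dosing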). The note with it: primary human endothelial cells (HUVEC); actives raise or lower the signal. In short, it runs like this:
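Primary human umbilical vein endothelial cells (3C system), read 24 h after compound addition; E-selectin measured by ELISA. Bidirectional curve fitting against DMSO baseline; cytotoxicity by parallel SRB total-protein staining.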

Read-out in assay [7]: Interleukin-1 alpha (IL1a), IL1A (gene 3552)
The assay can be described thus: BSK_BE3C_IL1a: BioMAP Diversity Plus: BE3C Assay for Interleukin-1 alpha (IL1a) Biomarker Activity (AID 2283016; active = hit-call score of the fitted dose curve at least 0.9, where 1 is the maximum; inactive = score below 0.9). The settings on record: primary human bronchial epithelial cells; actives raise or lower the signal. In short, it runs like this:
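Cultures of primary human bronchial epithelial cells receive test chemical. After 24 h, IL-1a is quantified by ELISA, while parallel wells are fixed in TCA and SRB-stained for total protein. Changes in either direction are fitted relative to DMSO.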

Read-out in assay [8]: Monocyte Chemoattractant Protein-1 (MCP1), CCL2 (gene 6347)
The assay can be described thus: BSK_3C_MCP1: BioMAP Diversity Plus: 3C Assay for Monocyte Chemoattractant Protein-1 (MCP1) Biomarker Activity (AID 2283017; active = hit-call score of the fitted dose curve at least 0.9, where 1 is the maximum; inactive = score below 0.9). The settings on record: primary human endothelial cells (HUVEC); actives raise or lower the signal. In short, it runs like this: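 Human umbilical vein endothelial cells (3C system) exposed to chemicals for 24 h; MCP-1 quantified by ELISA against the DMSO baseline with bidirectional fitting, and parallel SRB staining used to assess cytotoxicity.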

Read-out in assay [9]: Monocyte Chemoattractant Protein-1 (MCP1), CCL2 (gene 6347)
As to the kind of experiment: BSK_4H_MCP1: BioMAP Diversity Plus: 4H Assay for Monocyte Chemoattractant Protein-1 (MCP1) Biomarker Activity (AID 2283018; active = hit-call score of the fitted dose curve at least 0.9, where 1 is the maximum; inactive = score below 0.9). The note with it: primary human endothelial cells (HUVEC); actives raise or lower the signal. In short, it runs like this: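 Readout: MCP-1 ELISA on compound-treated HUVEC, sampled 24 h post-dosing. Baseline and negative control DMSO; bidirectional fit. Overt toxicity checked alongside by sulforhodamine B protein staining at time of biomarker measurement.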

Read-out in assay [10]: Human Leukocyte Antigen - DR isotype (HLADR), HLA-DRA (gene 3122)
The assay can be described thus: BSK_3C_HLADR: BioMAP Diversity Plus: 3C Assay for Human Leukocyte Antigen - DR isotype (HLADR) Biomarker Activity (AID 2283019; active = hit-call score of the fitted dose curve at least 0.9, where 1 is the maximum; inactive = score below 0.9;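 note: ELISA of cell-surface HLA-DR on HUVEC 24 h after dosing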). The note with it: primary human endothelial cells (HUVEC); actives raise or lower the signal. In outline:
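HUVEC monoculture, HLA-DR measured by ELISA 24 h after chemical dosing. Fitted bidirectionally against DMSO baseline; parallel SRB staining assessed cytotoxicity, with 3C proliferation read by SRB at 48 h.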

Read-out in assay [11]: Monokine induced gamma interferon (MIG), CXCL9 (gene 4283)
As to the kind of experiment: BSK_3C_MIG: BioMAP Diversity Plus: 3C Assay for Monokine induced gamma interferon (MIG) Biomarker Activity (AID 2283021; active = hit-call score of the fitted dose curve at least 0.9, where 1 is the maximum; inactive = score below 0.9). The settings on record: primary human endothelial cells (HUVEC); actives raise or lower the signal. In outline:
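After 24 h of treatment, human umbilical vein endothelial cultures (3C system) had their MIG biomarker level determined by ELISA, with DMSO serving as negative control.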

Assay [12] is described as follows: BSK_3C_SRB: Viability Assessment in the BioMAP Diversity Plus: 3C Assay (AID 2283023; active = hit-call score of the fitted dose curve at least 0.9, where 1 is the maximum; inactive = score below 0.9;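 note: fitted both ways against DMSO so a hit may be signal rise or drop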). The settings on record: primary human endothelial cells (HUVEC). In short, it runs like this:
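Human umbilical vein endothelial cells in the 3C system, treated 24 h. Total protein measured by 0.1% sulforhodamine B staining after 10% TCA fixation, read at 560 nm; bidirectional fit versus DMSO.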

Read-out in assay [13]: Matrix Metallopeptidase 1 (MMP1), MMP1 (gene 4312)
As to the kind of experiment: BSK_BE3C_MMP1: BioMAP Diversity Plus: BE3C Assay for Matrix Metallopeptidase 1 (MMP1) Biomarker Activity (AID 2283024; active = hit-call score of the fitted dose curve at least 0.9, where 1 is the maximum; inactive = score below 0.9). The settings on record: primary human bronchial epithelial cells; actives raise or lower the signal. In short, it runs like this: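 Dose cells, wait 24 h, run MMP1 ELISA; cells are human bronchial epithelial primaries. Both increases and decreases relative to DMSO counted.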

A short description of assay [14]: BSK_3C_Vis: BioMAP Diversity Plus: 3C Assay for Morphology Visualization (AID 2283025; active = hit-call score of the fitted dose curve at least 0.9, where 1 is the maximum; inactive = score below 0.9;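 note: fitted both ways so gain or loss versus DMSO counts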). The settings on record: primary human endothelial cells (HUVEC). In short, it runs like this:
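Endothelial cells from human umbilical vein were treated with test chemicals for 24 h and inspected by light microscopy for changes in cell conformation.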

Read-out in assay [15]: Pselectin, SELP (gene 6403)
As to the kind of experiment: BSK_4H_Pselectin: BioMAP Diversity Plus: 4H Assay for Pselectin Biomarker Activity (AID 2283026; active = hit-call score of the fitted dose curve at least 0.9, where 1 is the maximum; inactive = score below 0.9). The settings on record: primary human endothelial cells (HUVEC); actives raise or lower the signal. In outline:
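Human vascular endothelium from umbilical vein; P-selectin measured by ELISA at 24 h post-dose, with cytotoxicity checked by sulforhodamine B total-protein staining in parallel cultures (0.1% SRB after 10% TCA fixation, read at 560 nm).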

Assay [16] in a line: BSK_4H_SRB: Viability Assessment in the BioMAP Diversity Plus: 4H Assay (AID 2283027; active = hit-call score of the fitted dose curve at least 0.9, where 1 is the maximum; inactive = score below 0.9;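 note: cells exposed to compound for 24 h before staining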). The settings on record: primary human endothelial cells (HUVEC). In short, it runs like this:
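Absorbance at 560 nm of SRB-stained total protein served as the viability read-out in confluent primary human umbilical vein endothelium 24 h after chemical treatment. Curves were fitted bidirectionally against DMSO as negative control.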

Assay [17] in a line: BSK_BE3C_SRB: Viability Assessment in the BioMAP Diversity Plus: BE3C Assay (AID 2283028; active = hit-call score of the fitted dose curve at least 0.9, where 1 is the maximum; inactive = score below 0.9). The note with it: primary human bronchial epithelial cells. In outline:
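Human bronchial epithelial primary cells in confluent culture, 24 h after chemical dosing; total protein by 0.1% SRB staining after 10% TCA fixation, read at 560 nm. Bidirectional fitting versus DMSO baseline.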

Read-out in assay [18]: Thrombomodulin, THBD (gene 7056)
The assay can be described thus: BSK_3C_Thrombomodulin: BioMAP Diversity Plus: 3C Assay for Thrombomodulin Biomarker Activity (AID 2283029; active = hit-call score of the fitted dose curve at least 0.9, where 1 is the maximum; inactive = score below 0.9). The settings on record: primary human endothelial cells (HUVEC); actives raise or lower the signal. In short, it runs like this:
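Thrombomodulin ELISA, human primary HUVEC, 24 h post-dose; data fitted in both directions relative to DMSO.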

Assay [19] concerns the target human RAR-related Orphan Receptor gamma (RORg), RORC (gene 6097) (UniProt P51449). The assay can be described thus: ATG_RORg_TRANS: Attagene TRANS-FACTORIAL HepG2 Assay for human RAR-related Orphan Receptor gamma (RORg) (AID 2283011). In outline: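 HepG2 cells transiently transfected with GAL4-UAS reporter units and chimeric RORg-Gal4 construct; after 24 h chemical exposure, reporter mRNA measured by RT-PCR with fluorescent capillary electrophoresis, gain of signal fitted against DMSO.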

Inconclusive results are not listed. Activity calls are given as the source filed them. Rule for the calls, unless noted: active = hit-call score of the fitted dose curve at least 0.9, where 1 is the maximum; inconclusive = response in the unintended direction; inactive = score below 0.9.

The values that follow come from PubChem BioAssay (EPA / NIEHS).

human RAR-related Orphan Receptor beta (RORb), RORB (gene 6096), sequence (Q92753 whole entry, looked up, the tested form may be a part): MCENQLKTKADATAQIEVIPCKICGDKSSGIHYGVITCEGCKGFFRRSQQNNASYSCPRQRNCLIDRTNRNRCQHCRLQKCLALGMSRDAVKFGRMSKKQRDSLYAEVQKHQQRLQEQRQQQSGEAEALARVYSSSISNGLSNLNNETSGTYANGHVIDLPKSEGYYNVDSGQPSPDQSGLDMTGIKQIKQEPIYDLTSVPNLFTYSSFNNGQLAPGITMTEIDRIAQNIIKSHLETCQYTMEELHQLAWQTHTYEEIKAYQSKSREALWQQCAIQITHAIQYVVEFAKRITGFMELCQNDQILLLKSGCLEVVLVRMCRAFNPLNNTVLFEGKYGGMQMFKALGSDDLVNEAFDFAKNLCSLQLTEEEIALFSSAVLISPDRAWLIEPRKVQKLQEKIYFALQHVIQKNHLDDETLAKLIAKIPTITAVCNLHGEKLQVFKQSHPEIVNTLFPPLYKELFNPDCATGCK
human Thyroid Receptor alpha (THRa1), THRA (gene 7067), sequence (P10827 whole entry, looked up, the tested form may be a part): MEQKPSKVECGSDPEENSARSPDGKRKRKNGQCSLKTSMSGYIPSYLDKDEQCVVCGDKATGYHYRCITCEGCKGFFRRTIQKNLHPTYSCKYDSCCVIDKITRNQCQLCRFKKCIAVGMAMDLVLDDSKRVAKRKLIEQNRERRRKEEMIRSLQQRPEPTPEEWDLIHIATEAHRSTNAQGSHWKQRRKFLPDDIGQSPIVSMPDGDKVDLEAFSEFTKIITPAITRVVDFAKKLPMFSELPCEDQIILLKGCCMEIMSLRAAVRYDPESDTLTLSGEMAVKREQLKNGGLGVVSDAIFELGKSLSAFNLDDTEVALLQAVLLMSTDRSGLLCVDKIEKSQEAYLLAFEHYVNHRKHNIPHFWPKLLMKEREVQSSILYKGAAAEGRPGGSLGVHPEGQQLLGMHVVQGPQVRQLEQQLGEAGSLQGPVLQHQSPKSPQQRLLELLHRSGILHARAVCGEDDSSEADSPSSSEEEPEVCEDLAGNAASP
human Vitamin D Receptor (VDR), VDR (gene 7421), sequence (P11473 whole entry, looked up, the tested form may be a part): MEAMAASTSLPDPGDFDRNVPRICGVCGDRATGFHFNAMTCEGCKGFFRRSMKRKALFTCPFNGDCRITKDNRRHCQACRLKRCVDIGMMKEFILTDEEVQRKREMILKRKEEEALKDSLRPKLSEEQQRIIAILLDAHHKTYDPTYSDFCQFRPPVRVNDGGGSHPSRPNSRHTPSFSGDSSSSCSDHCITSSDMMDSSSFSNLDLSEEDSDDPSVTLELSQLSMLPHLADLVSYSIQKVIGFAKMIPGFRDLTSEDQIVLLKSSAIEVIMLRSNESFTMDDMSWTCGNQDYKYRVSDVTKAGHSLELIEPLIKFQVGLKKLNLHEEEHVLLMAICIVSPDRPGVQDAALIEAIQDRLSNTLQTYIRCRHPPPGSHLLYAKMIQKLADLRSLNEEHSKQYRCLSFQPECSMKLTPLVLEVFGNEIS
human Retinoid X Receptor beta (RXRb), RXRB (gene 6257), sequence (P28702 whole entry, looked up): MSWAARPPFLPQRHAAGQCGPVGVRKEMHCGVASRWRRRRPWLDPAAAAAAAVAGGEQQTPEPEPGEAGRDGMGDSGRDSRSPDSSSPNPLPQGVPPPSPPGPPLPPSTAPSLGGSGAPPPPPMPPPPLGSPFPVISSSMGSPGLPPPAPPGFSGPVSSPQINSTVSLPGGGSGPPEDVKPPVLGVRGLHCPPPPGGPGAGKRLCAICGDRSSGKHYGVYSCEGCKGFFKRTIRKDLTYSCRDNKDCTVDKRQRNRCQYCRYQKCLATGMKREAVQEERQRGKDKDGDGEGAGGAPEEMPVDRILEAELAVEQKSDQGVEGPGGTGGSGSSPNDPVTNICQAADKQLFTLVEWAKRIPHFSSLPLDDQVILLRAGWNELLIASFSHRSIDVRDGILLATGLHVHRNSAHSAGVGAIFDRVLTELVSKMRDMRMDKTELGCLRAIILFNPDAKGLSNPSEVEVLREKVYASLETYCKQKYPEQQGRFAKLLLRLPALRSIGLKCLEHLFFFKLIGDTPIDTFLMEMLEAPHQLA
Retinoic acid receptor RXR-alpha (Homo sapiens), sequence (P19793 whole entry, looked up, the tested form may be a part): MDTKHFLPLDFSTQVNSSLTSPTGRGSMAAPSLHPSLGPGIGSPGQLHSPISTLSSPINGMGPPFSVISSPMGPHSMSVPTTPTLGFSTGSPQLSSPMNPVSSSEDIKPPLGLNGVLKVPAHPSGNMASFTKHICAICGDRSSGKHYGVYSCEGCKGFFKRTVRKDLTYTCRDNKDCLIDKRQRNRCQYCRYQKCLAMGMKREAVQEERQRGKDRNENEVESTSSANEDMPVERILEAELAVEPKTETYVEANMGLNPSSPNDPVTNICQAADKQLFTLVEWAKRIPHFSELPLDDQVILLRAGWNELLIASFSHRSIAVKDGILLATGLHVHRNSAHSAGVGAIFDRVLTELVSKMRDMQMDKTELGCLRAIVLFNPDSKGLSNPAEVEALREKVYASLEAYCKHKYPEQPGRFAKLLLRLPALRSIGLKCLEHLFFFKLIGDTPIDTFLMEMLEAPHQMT
human RAR-related Orphan Receptor gamma (RORg), RORC (gene 6097), sequence (P51449 whole entry, looked up, the tested form may be a part): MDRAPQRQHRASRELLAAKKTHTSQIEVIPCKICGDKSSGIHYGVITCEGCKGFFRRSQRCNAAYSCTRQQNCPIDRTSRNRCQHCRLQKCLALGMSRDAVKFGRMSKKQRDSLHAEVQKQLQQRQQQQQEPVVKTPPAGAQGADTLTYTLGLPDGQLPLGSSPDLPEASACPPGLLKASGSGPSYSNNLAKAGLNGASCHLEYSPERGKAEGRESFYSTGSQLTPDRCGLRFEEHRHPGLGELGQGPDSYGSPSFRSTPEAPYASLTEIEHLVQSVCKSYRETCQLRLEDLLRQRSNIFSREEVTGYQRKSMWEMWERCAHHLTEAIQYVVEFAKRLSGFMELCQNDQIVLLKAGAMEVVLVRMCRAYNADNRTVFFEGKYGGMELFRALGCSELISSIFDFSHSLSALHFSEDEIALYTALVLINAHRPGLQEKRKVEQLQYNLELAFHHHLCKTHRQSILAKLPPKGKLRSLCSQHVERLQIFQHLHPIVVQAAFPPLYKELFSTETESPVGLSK
E-selectin (Homo sapiens), sequence (P16581 whole entry, looked up): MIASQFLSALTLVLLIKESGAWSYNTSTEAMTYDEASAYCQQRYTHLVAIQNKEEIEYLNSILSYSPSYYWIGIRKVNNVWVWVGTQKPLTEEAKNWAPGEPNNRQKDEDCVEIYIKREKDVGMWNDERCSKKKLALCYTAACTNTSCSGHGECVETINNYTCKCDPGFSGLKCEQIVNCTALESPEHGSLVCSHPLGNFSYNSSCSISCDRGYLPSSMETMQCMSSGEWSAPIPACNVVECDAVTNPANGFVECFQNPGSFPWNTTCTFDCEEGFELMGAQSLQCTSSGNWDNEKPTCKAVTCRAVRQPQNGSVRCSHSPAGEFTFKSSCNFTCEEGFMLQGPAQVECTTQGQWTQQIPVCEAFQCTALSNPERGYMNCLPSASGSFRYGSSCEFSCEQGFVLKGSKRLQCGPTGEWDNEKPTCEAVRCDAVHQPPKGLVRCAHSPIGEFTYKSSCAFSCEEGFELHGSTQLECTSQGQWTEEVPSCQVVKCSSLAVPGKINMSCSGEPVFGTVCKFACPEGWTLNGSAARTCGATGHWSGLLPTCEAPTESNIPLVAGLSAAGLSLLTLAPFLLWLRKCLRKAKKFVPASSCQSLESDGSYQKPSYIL

Consider `C=C(C)C(=O)OCCOC(=O)C(=C)C`, for which the outcome in assay [1], in [2], in assay [3] and in assay [4] was inactive.

Take `CC=CC(=O)OCC(C)C`: the call in [1], in assay [2] and in assay [5] was inactive.

Regarding `O=C1CCCCC1C1CCCCC1` (stereo unspecified), the compound was classed as inactive in [1], in assay [2], in assay [3] and in [4].

Regarding `C=C[C@@]1(C)CC(=O)[C@]2(O)[C@@]3(C)[C@@H](O)CCC(C)(C)[C@@H]3[C@H](O)[C@H](OC(C)=O)[C@@]2(C)O1`, the compound was called inactive in assay [1] and in assay [4]. Further, the AC50 (as a rule, the concentration at which the activity in the assay is half-maximal) in [2] was 26.9 µM (active); in [3], 3.64 µM (active); in assay [5], 33.4 µM (active).

On to `O=C(O)c1cc(O)c2ccccc2c1O`, for which the outcome in assay [1], in [2], in assay [3] and in assay [5] was inactive.

For the compound `O=C1CCCCCCCCCCC1`, the outcome in [1], in assay [2], in assay [6], in assay [7], in assay [8] and in assay [9] was inactive. Besides, the outcome in assay [10], in [11], in assay [12], in assay [13], in assay [14] and in [15] was inactive. The result in [16], in assay [17] and in assay [18] was inactive. Further, in assay [3], the AC50 was 44.4 µM (active).

Consider `Nc1ccc(C(=O)O)cc1`, for which the result in assay [1], in assay [19], in assay [7], in [8], in assay [9] and in [10] was inactive. Besides, the outcome in assay [11], in assay [12], in assay [14], in assay [15], in assay [16] and in assay [17] was inactive. Also, the outcome in [18] was inactive.

Regarding `Cc1ccc2c(c1)CCCN2`, the outcome in assay [1], in [2] and in [3] was inactive.

On to `CC(C=O)c1ccccc1` (stereo unspecified), for which the call in assay [1], in assay [2], in [3] and in [4] was inactive.

In the case of `Nc1ccc(Cl)c(N)c1`, the compound was called inactive in assay [1], in [2], in [3] and in assay [5].

For `Cc1c(O)cccc1O`, the compound was classed as inactive in [1], in assay [7], in assay [8], in assay [10], in [11] and in [12]. Moreover, the result in [14], in [15], in [16], in assay [17] and in assay [18] was inactive.

In the case of `O=C(O)CCC(=O)O`, the compound was classed as inactive in assay [1], in assay [3] and in assay [4].

In the case of `CC(=O)CCC=C(C)C`, the compound was called inactive in assay [1], in [3], in [5] and in assay [4].

As to `COC(=O)c1ccc(C(=O)OC)c(C(=O)OC)c1`, the compound was classed as inactive in assay [1] and in [3].

For `CCOC(=O)CC(=O)c1ccccc1`, the compound was classed as inactive in assay [19].
